Holding throughout (assay): PBM; 200 nM protein, PBS
What all share (conditions): dsDNA, one strand shown

Assay [1] has as its target T1, SIX6 (Homo sapiens, UniProt O95475 114-200, L167I).
T1 sequence: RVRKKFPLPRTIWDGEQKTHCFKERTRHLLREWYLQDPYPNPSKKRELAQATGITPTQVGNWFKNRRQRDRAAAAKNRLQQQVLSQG

Assay [2] concerns the target T2, SIX6 (Homo sapiens, UniProt O95475 114-200, L143V).
T2 sequence: T1 sequence with L30V, I54L

Assay [3] addresses T3, SIX6 (Homo sapiens, UniProt O95475 114-200, H141N).
T3 sequence: T1 sequence with H28N, I54L

Assay [4] deals with T4, SIX6 (Homo sapiens, UniProt O95475 114-200, T165P).
T4 sequence: T1 sequence with T52P, I54L

The target of assay [5] is T5, SIX6 (Homo sapiens, UniProt O95475 114-200, L167M).
T5 sequence: T1 sequence with I54M

For assay [6], the target named is T6, SIX6 (Homo sapiens, UniProt O95475 114-200, L143M).
T6 sequence: T1 sequence with L30M, I54L

The target of assay [7] is T7, SIX6 (Homo sapiens, UniProt O95475 114-200, L143I).
T7 sequence: T1 sequence with L30I, I54L

Assay [8] has as its target T8, SIX6 (Homo sapiens, UniProt O95475 114-200, T165G).
T8 sequence: T1 sequence with T52G, I54L

Assay [9] deals with T9, SIX6 (Homo sapiens, UniProt O95475 114-200, T139Q).
T9 sequence: T1 sequence with T26Q, I54L

The target of assay [10] is T10, SIX6 (Homo sapiens, UniProt O95475 114-200, T165A).
T10 sequence: T1 sequence with T52A, I54L

Assay [11] has as its target T11, SIX6 (Homo sapiens, UniProt O95475 114-200, L167V).
T11 sequence: T1 sequence with I54V

Assay [12] concerns the target T12, SIX6 (Homo sapiens, UniProt O95475 114-200).
T12 sequence: T1 sequence with I54L

Assay [13] concerns the target T13, SIX6 (Homo sapiens, UniProt O95475 114-200, T165I).
T13 sequence: T1 sequence with T52I, I54L

Residue numbers refer to the chain shown, from its start.

Take GGTATCAC: the binding signal was 11.6 upbm affinity estimate (log intensity, higher = more binding, comparable within an allelic series) with SIX6 [1]; 10.5 upbm affinity estimate (log intensity, higher = more binding, comparable within an allelic series) with SIX6 [2]; 11.6 upbm affinity estimate (log intensity, higher = more binding, comparable within an allelic series) with SIX6 [3]; 9.55 upbm affinity estimate (log intensity, higher = more binding, comparable within an allelic series) in the assay with SIX6 [4]; 10.9 upbm affinity estimate (log intensity, higher = more binding, comparable within an allelic series) with SIX6 [5]; 11.2 upbm affinity estimate (log intensity, higher = more binding, comparable within an allelic series) in the assay with SIX6 [6]. For the same sequence, the binding signal with SIX6 [7] is 10.6 upbm affinity estimate (log intensity, higher = more binding, comparable within an allelic series); with SIX6 [8], 11.8 upbm affinity estimate (log intensity, higher = more binding, comparable within an allelic series); with SIX6 [9], 11.6 upbm affinity estimate (log intensity, higher = more binding, comparable within an allelic series); in the assay with SIX6 [10], 11.6 upbm affinity estimate (log intensity, higher = more binding, comparable within an allelic series); with SIX6 [11], 11.4 upbm affinity estimate (log intensity, higher = more binding, comparable within an allelic series); in the assay with SIX6 [12], 11.3 upbm affinity estimate (log intensity, higher = more binding, comparable within an allelic series). In addition, the binding signal in the assay with SIX6 [13] was 11.4 upbm affinity estimate (log intensity, higher = more binding, comparable within an allelic series).

For the sequence AAGTGCGC, the binding signal with SIX6 [1] is 8.9 upbm affinity estimate (log intensity, higher = more binding, comparable within an allelic series); in the assay with SIX6 [2], 9.07 upbm affinity estimate (log intensity, higher = more binding, comparable within an allelic series); with SIX6 [3], 8.88 upbm affinity estimate (log intensity, higher = more binding, comparable within an allelic series); with SIX6 [4], 9.2 upbm affinity estimate (log intensity, higher = more binding, comparable within an allelic series); with SIX6 [5] it was 9.05 upbm affinity estimate (log intensity, higher = more binding, comparable within an allelic series); with SIX6 [6], 9.11 upbm affinity estimate (log intensity, higher = more binding, comparable within an allelic series). The binding signal in the assay with SIX6 [7] was 9.08 upbm affinity estimate (log intensity, higher = more binding, comparable within an allelic series); with SIX6 [8], 9 upbm affinity estimate (log intensity, higher = more binding, comparable within an allelic series); with SIX6 [9], 9.05 upbm affinity estimate (log intensity, higher = more binding, comparable within an allelic series); with SIX6 [10], 8.96 upbm affinity estimate (log intensity, higher = more binding, comparable within an allelic series); with SIX6 [11], 8.99 upbm affinity estimate (log intensity, higher = more binding, comparable within an allelic series); in the assay with SIX6 [12] it was 9.04 upbm affinity estimate (log intensity, higher = more binding, comparable within an allelic series). Moreover, in the assay with SIX6 [13], the binding signal was 9.04 upbm affinity estimate (log intensity, higher = more binding, comparable within an allelic series).

With CCATATAC, the binding signal is 10.3 upbm affinity estimate (log intensity, higher = more binding, comparable within an allelic series) in the assay with SIX6 [1]; 10.1 upbm affinity estimate (log intensity, higher = more binding, comparable within an allelic series) in the assay with SIX6 [2]; 10.3 upbm affinity estimate (log intensity, higher = more binding, comparable within an allelic series) in the assay with SIX6 [3]; 9.82 upbm affinity estimate (log intensity, higher = more binding, comparable within an allelic series) with SIX6 [4]; 10.3 upbm affinity estimate (log intensity, higher = more binding, comparable within an allelic series) with SIX6 [5]; 10.4 upbm affinity estimate (log intensity, higher = more binding, comparable within an allelic series) with SIX6 [6]. The binding signal is 10.1 upbm affinity estimate (log intensity, higher = more binding, comparable within an allelic series) with SIX6 [7]; 10.4 upbm affinity estimate (log intensity, higher = more binding, comparable within an allelic series) in the assay with SIX6 [8]; 10.5 upbm affinity estimate (log intensity, higher = more binding, comparable within an allelic series) with SIX6 [9]; 10.3 upbm affinity estimate (log intensity, higher = more binding, comparable within an allelic series) in the assay with SIX6 [10]; 10.2 upbm affinity estimate (log intensity, higher = more binding, comparable within an allelic series) with SIX6 [11]; 10.4 upbm affinity estimate (log intensity, higher = more binding, comparable within an allelic series) in the assay with SIX6 [12]. For the same sequence, in the assay with SIX6 [13], the binding signal was 10.3 upbm affinity estimate (log intensity, higher = more binding, comparable within an allelic series).

With AGTGTATC, the binding signal in the assay with SIX6 [1] was 11 upbm affinity estimate (log intensity, higher = more binding, comparable within an allelic series); in the assay with SIX6 [2], 10.3 upbm affinity estimate (log intensity, higher = more binding, comparable within an allelic series); with SIX6 [3], 11 upbm affinity estimate (log intensity, higher = more binding, comparable within an allelic series); in the assay with SIX6 [4], 9.91 upbm affinity estimate (log intensity, higher = more binding, comparable within an allelic series); in the assay with SIX6 [5], 10.7 upbm affinity estimate (log intensity, higher = more binding, comparable within an allelic series); with SIX6 [6] it was 11 upbm affinity estimate (log intensity, higher = more binding, comparable within an allelic series). For the same sequence, the binding signal in the assay with SIX6 [7] is 10.4 upbm affinity estimate (log intensity, higher = more binding, comparable within an allelic series); in the assay with SIX6 [8], 11.1 upbm affinity estimate (log intensity, higher = more binding, comparable within an allelic series); in the assay with SIX6 [9], 11.3 upbm affinity estimate (log intensity, higher = more binding, comparable within an allelic series); in the assay with SIX6 [10], 11 upbm affinity estimate (log intensity, higher = more binding, comparable within an allelic series); with SIX6 [11], 10.8 upbm affinity estimate (log intensity, higher = more binding, comparable within an allelic series); with SIX6 [12], 11 upbm affinity estimate (log intensity, higher = more binding, comparable within an allelic series). In addition, the binding signal with SIX6 [13] is 10.9 upbm affinity estimate (log intensity, higher = more binding, comparable within an allelic series).

For CGGCCCAA, the binding signal is 9.05 upbm affinity estimate (log intensity, higher = more binding, comparable within an allelic series) in the assay with SIX6 [1]; 8.91 upbm affinity estimate (log intensity, higher = more binding, comparable within an allelic series) with SIX6 [2]; 9.04 upbm affinity estimate (log intensity, higher = more binding, comparable within an allelic series) in the assay with SIX6 [3]; 8.99 upbm affinity estimate (log intensity, higher = more binding, comparable within an allelic series) with SIX6 [4]; 9.02 upbm affinity estimate (log intensity, higher = more binding, comparable within an allelic series) with SIX6 [5]; 8.96 upbm affinity estimate (log intensity, higher = more binding, comparable within an allelic series) in the assay with SIX6 [6]. The binding signal was 8.94 upbm affinity estimate (log intensity, higher = more binding, comparable within an allelic series) with SIX6 [7]; 9.03 upbm affinity estimate (log intensity, higher = more binding, comparable within an allelic series) in the assay with SIX6 [8]; 9.14 upbm affinity estimate (log intensity, higher = more binding, comparable within an allelic series) with SIX6 [9]; 8.99 upbm affinity estimate (log intensity, higher = more binding, comparable within an allelic series) in the assay with SIX6 [10]; 8.99 upbm affinity estimate (log intensity, higher = more binding, comparable within an allelic series) in the assay with SIX6 [11]; 8.99 upbm affinity estimate (log intensity, higher = more binding, comparable within an allelic series) with SIX6 [12]. Further, the binding signal with SIX6 [13] is 9.03 upbm affinity estimate (log intensity, higher = more binding, comparable within an allelic series).

With GTGATACA, the binding signal with SIX6 [1] is 11.4 upbm affinity estimate (log intensity, higher = more binding, comparable within an allelic series); in the assay with SIX6 [2], 10.4 upbm affinity estimate (log intensity, higher = more binding, comparable within an allelic series); with SIX6 [3] it was 11.4 upbm affinity estimate (log intensity, higher = more binding, comparable within an allelic series); with SIX6 [4] it was 9.76 upbm affinity estimate (log intensity, higher = more binding, comparable within an allelic series); in the assay with SIX6 [5] it was 10.8 upbm affinity estimate (log intensity, higher = more binding, comparable within an allelic series); with SIX6 [6], 11.2 upbm affinity estimate (log intensity, higher = more binding, comparable within an allelic series). The binding signal with SIX6 [7] was 10.4 upbm affinity estimate (log intensity, higher = more binding, comparable within an allelic series); in the assay with SIX6 [8], 11.3 upbm affinity estimate (log intensity, higher = more binding, comparable within an allelic series); in the assay with SIX6 [9], 11.3 upbm affinity estimate (log intensity, higher = more binding, comparable within an allelic series); with SIX6 [10], 11.3 upbm affinity estimate (log intensity, higher = more binding, comparable within an allelic series); in the assay with SIX6 [11] it was 11.1 upbm affinity estimate (log intensity, higher = more binding, comparable within an allelic series); with SIX6 [12], 11 upbm affinity estimate (log intensity, higher = more binding, comparable within an allelic series). The binding signal with SIX6 [13] was 11.2 upbm affinity estimate (log intensity, higher = more binding, comparable within an allelic series).

Regarding CGGCGGAA, the binding signal in the assay with SIX6 [1] was 8.84 upbm affinity estimate (log intensity, higher = more binding, comparable within an allelic series); in the assay with SIX6 [2], 8.9 upbm affinity estimate (log intensity, higher = more binding, comparable within an allelic series); with SIX6 [3], 8.85 upbm affinity estimate (log intensity, higher = more binding, comparable within an allelic series); in the assay with SIX6 [4] it was 9.07 upbm affinity estimate (log intensity, higher = more binding, comparable within an allelic series); with SIX6 [5] it was 8.95 upbm affinity estimate (log intensity, higher = more binding, comparable within an allelic series); with SIX6 [6], 8.9 upbm affinity estimate (log intensity, higher = more binding, comparable within an allelic series). Further, the binding signal with SIX6 [7] was 8.96 upbm affinity estimate (log intensity, higher = more binding, comparable within an allelic series); with SIX6 [8] it was 9.04 upbm affinity estimate (log intensity, higher = more binding, comparable within an allelic series); with SIX6 [9], 8.95 upbm affinity estimate (log intensity, higher = more binding, comparable within an allelic series); in the assay with SIX6 [10], 8.82 upbm affinity estimate (log intensity, higher = more binding, comparable within an allelic series); with SIX6 [11], 8.8 upbm affinity estimate (log intensity, higher = more binding, comparable within an allelic series); with SIX6 [12], 8.95 upbm affinity estimate (log intensity, higher = more binding, comparable within an allelic series). Besides, the binding signal with SIX6 [13] is 8.9 upbm affinity estimate (log intensity, higher = more binding, comparable within an allelic series).

These data come from PMC11006913.
